Among the data in ChEMBL document CHEMBL1157539, “Thousands of chemical starting points for antimalarial lead identification” (Nature, 2010) are Inhibition values, retold here.

The term Inhibition denotes the change of the read-out against control, counted positive when it falls. Low values mean a weak effect, high ones a strong effect.

The assay relates to HepG2. The assay can be described thus: GSK_TCMDC: Percent inhibition of human HepG2 cell line. Test compounds present at 10uM. It is filed as functional.
For `COc1ccc2nccc([C@@H](O)CN3CCC(NC[C@H](Cc4ccccc4)NC(=O)OC(C)(C)C)CC3)c2c1.O=C(O)C(=O)O`, the Inhibition stood at 18%.
The result for `CC(C)(CNCc1ccc(F)c(F)c1)c1nc(-c2ccnc(N)n2)c(-c2ccc(Cl)c(O)c2)[nH]1.Cl` reads 41%.
To `Fc1ccc2[nH]c(-c3ccc(-c4ccc(CNCCN5CCNCC5)cc4)cc3)nc2c1.O=C(O)C(F)(F)F` belongs 94%; to `COc1ccc(S(=O)(=O)NC2CCN(CCNC(=O)Nc3cc(C)nc4ccccc34)C2)cc1` (stereo not given), 0%.
The result for `CCN1CCCC1CNC(=O)c1cc2c(-c3ccc(Cl)cc3)nn(C)c2s1` (stereo not given) reads 27%; that for `COc1ccc(CCNCCCCCNCCc2ccc(Cl)cc2)cc1OC.Cl`, 32%; that for `COc1ccc(C(=O)N[C@@H](CC(C)C)C(=O)N[C@H](/C=N/NC(=O)c2ccccc2)CCc2ccccc2)cc1OCCN1CCOCC1`, 2%.
Molecule `CN1CCC[C@@H](Oc2cc3c(cc2Br)CCN3C(=O)Nc2ccc(-c3ccncc3)c(Cl)c2)C1` yielded an Inhibition of 26%.
To `O=C(Nc1ccc(OC2CCN(Cc3ccc(F)cc3)CC2)c(Cl)c1)c1ccco1.O=C(O)C(F)(F)F` belongs 2%; to `Cc1ccc(-c2nc3ccccc3o2)cc1NCc1cc(Cc2ccccc2)ccc1O`, 45%.
For the molecule `O=C1SC(=Cc2ccc(O)c(O)c2)C(=O)N1c1ccccc1`, the Inhibition worked out at 12%.
In the case of `Cc1cc(NCC2CCN(CC3CCCCC3)C2)nc(Nc2ccc(Br)cc2)n1` (stereo not given), the Inhibition came to 0%.
`Cc1cccc(Cn2nc(-c3ccccc3)c(N3CCCCC3)cc2=O)c1`: the Inhibition was 29%.
Molecule `CN(C)CCCOc1c(C(C)(C)C)cc(-c2cc(C(C)(C)C)c(OCCCN(C)C)c(C(C)(C)C)c2)cc1C(C)(C)C` showed an Inhibition of 25%.
To `CC(C)CNCc1ccc(-c2ccc(CN(C(=O)NCCc3ccccc3)C3CCN(Cc4ccccc4)CC3)cc2)cc1.O=C(O)C(F)(F)F` belongs 37%; to `Cn1cc(-c2ccccc2C(=O)O)c(=O)c2cc(Cl)ccc21`, 16%; to `Cc1cc(-c2nc3ccc(C(=O)NCc4ccccc4)cc3n2C2CCN(C(=O)c3ccc(-c4ccccc4)cc3)CC2)ccn1`, 36%.
The result for `O=C(O)C(F)(F)F.O=C(c1ccccc1)N(Cc1ccccc1-c1ccc(CNCCc2ccccc2)cc1)C1CCN(Cc2ccccc2)CC1` reads 95%; that for `Nc1cccc(CNCc2cccc(-c3cccc(-c4nc5cc(F)ccc5[nH]4)c3)c2)c1.O=C(O)C(F)(F)F`, 5%; that for `Cc1ccc(Nc2nccc(NCC(O)c3cccc(C(F)(F)F)c3)n2)cc1` (stereo not given), 19%.
Molecule `CN(C)CCOc1ccc2c(=O)cc(CCc3cccc(F)c3F)n(CC(=O)N(C)Cc3ccc(-c4ccc(C(F)(F)F)cc4)cc3)c2c1.O=C(O)C(O)C(O)C(=O)O` had an Inhibition of 33%.
As for `CCNc1cc(C)nc(Nc2ccc(NC(=O)C3CCCC3)cc2)n1`, the Inhibition is 13%.
The result for `CN(c1ccc2c(c1)nc(Nc1cc(C(C)(C)C)on1)n2C)c1ccnc(Nc2ccc(CS(C)(=O)=O)cc2)n1` reads 77%; that for `CC1(C)N=C(N)N=C(N)N1OCCCOc1cc(Cl)c(Cl)cc1Cl.Cl`, 60%; that for `COc1ccc2nccc([C@@H](O)CN3CCC(NCc4cc5cccc(O)c5c(=O)[nH]4)CC3)c2c1.Cl`, 8%.
Turning to `CC[C@H](NC(=O)c1c(CN2CCC(N3CCCCC3)CC2)c(-c2ccccc2)nc2cc(O)ccc12)c1ccccc1`, the Inhibition turned out to be 15%.
The result for `Cc1nc(N)nc(N)c1CCCOc1ccccc1Cl` reads 40%; that for `COc1ccc(CNCC2CCC(CNCCc3ccccc3)CC2)cc1Cl` (stereo not given), 23%; that for `COc1ccc2nccc([C@@H](O)CN3CCC(NC(=O)/C=C/c4cccc(C)c4)CC3)c2c1`, 16%.
To `O=C(/C=C/c1ccc(I)cc1)NCCCCCN1CCC(c2c[nH]c3ccc(O)cc23)CC1` belongs 14%; to `Cl.O=c1cc(NCCCNC2CCOc3c(I)cc(Cl)cc32)[nH]c2ccccc12` (stereo not given), 0%; to `Cc1nc(-c2cccc(Nc3ccnc4cc(-c5nccs5)ccc34)c2)no1.Cl`, 37%.
To `CN(Cc1ccc(NC(=O)CCC2CCN(C(=O)/C=C/c3ccc(Cl)c(Cl)c3)CC2)cc1)C1CCOCC1` belongs 10%.
In turn, `O=C(Nc1ccc(Cl)c(C(F)(F)F)c1)N[C@H]1CCN(CCCCCNC(=O)C2CC2c2ccc(Cl)c(Cl)c2)C1` (stereo not given in full) displayed an Inhibition of 39%.
To `O=C(O)C(F)(F)F.OC1CCCN(Cc2cccc(-c3ccc(-c4nc5ccccc5[nH]4)cc3)c2)C1` (stereo not given) belongs 25%.
To `O=C(Nc1ccccc1)c1nn(CCCN2CCC(N3CCCC3)CC2)cc1-c1ccc(Cl)c(Cl)c1` belongs 31%.
To `Cl.NOCCCCOc1ccc(Br)cc1` belongs 0%; to `O=c1nc2[nH]c3ccccc3n2c(=O)[nH]1`, 21%.
The molecule `Cc1nc(NCCc2c[nH]cn2)cc(NCc2ccccc2)n1` yielded an Inhibition of 5%.
The result for `CCn1c(Sc2ccc(C#N)c([N+](=O)[O-])c2)nnc1-c1cc(OC)cc(OC)c1` reads 7%.
